# Screening results deposited in PubChem BioAssay by National Center for Advancing Translational Sciences (NCATS).
# Rows were chosen to be rich in hits. Some 12% of all compounds tested hit in one or more screens of this group.
# G9a inh – G9a (human) methyltransferase inhibition | Potency, µM (top dose mostly 102 µM), most hits filed as inhibitors | AID 504332 | G9a H3K9 monomethylation, AlphaScreen, 2 h | actives 8.8% (n = 350,000) | Q96KQ7; note: nearly all actives have a fitted effect of over 75% in size
#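 Chemiluminescent proximity detection of H3K9 monomethylation, read after 10 min bead incubation in the dark. Reaction: 20 nM G9a, 500 nM biotin-H3K9 peptide, 20 uM SAM cofactor, 2 h, room temperature, following 15 min enzyme-compound preincubation.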
# JMJD2A Tudor inh – JMJD2A Tudor domain (human) inhibition. O75164. AlphaScreen JMJD2A-Tudor / H3K4me3 peptide binding. actives 4.4% (n = 390,000). AID 504339. Potency, µM (top dose mostly 114 µM), usual class: inhibitors; note: nearly all actives have a fitted effect of over 50% in size
# Target sequence (O75164 whole entry, looked up, the tested form may be a part): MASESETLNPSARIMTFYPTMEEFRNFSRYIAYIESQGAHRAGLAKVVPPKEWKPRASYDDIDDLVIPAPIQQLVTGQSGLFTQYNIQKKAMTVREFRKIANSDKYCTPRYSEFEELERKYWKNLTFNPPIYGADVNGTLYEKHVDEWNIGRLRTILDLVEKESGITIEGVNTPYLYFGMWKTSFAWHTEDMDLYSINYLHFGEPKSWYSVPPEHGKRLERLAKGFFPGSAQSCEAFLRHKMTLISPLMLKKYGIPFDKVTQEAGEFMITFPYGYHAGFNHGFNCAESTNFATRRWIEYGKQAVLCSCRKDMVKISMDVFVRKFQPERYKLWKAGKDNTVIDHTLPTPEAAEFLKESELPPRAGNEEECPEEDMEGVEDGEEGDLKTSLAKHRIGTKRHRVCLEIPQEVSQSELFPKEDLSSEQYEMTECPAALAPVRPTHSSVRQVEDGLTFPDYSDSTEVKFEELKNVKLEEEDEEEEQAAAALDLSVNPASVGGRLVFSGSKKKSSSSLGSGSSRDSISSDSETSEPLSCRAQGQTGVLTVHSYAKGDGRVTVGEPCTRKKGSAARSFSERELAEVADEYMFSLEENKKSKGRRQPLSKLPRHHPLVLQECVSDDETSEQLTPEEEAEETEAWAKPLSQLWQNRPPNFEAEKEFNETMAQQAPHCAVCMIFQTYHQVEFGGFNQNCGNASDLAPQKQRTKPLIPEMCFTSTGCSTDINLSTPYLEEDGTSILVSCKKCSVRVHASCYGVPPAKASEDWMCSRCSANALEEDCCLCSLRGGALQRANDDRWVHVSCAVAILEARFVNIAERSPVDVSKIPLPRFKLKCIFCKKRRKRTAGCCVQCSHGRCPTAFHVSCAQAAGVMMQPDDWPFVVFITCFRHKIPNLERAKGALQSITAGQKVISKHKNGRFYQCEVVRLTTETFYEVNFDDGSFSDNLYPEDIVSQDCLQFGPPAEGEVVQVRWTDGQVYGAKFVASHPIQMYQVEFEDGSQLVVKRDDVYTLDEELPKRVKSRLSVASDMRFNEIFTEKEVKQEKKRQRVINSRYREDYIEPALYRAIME
# HP1b chromo inh – inhibitors of HP1-beta chromodomain binding to methylated histone tails. AlphaScreen HP1-beta / biotin-H3K9me3 peptide binding. AID 540317. Potency, µM (titrated, usually from 114 µM), most hits filed as inhibitors. actives 0.56% (n = 390,000); note: nearly all actives have a fitted effect of over 70% in size
#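 HP1-beta protein (50 nM final) preincubated 30 min at room temperature with biotinylated H3(1-18)K9me3 peptide (50 nM) in PBS pH 7.4, 0.01% Tween-20, then compound added for 30 min. AlphaScreen streptavidin donor/nickel chelate acceptor beads (10 ug/mL final), 30 min dark, luminescence read.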
# Sfp PPTase inh – blocks B. subtilis Sfp PPTase activity. AID 1490. Potency, µM, usual class: inhibitors. actives 3.5% (n = 310,000). Biochemical Sfp PPTase activity, qHTS. Q9F4F7;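 note: the enzyme is Sfp with the accession as filed and its product quenches rhodamine fluorescence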
#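 After 15 min at room temperature with compound, 15 nM Sfp received 5 uM rhodamine-CoA plus 12.5 uM BHQ-2-ybbR (50 mM Hepes pH 7.6, 10 mM MgCl2). Rate came from the fluorescence difference over 30 min, ex 525/em 598 nm.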
# BAZ2B block – blocks human BAZ2B. AlphaScreen BAZ2B-H3K14Ac peptide displacement. Potency, µM (series often up to 114 µM), hits mostly inhibitors. actives 4.4% (n = 360,000). AID 504333; note: nearly all actives have a fitted effect of over 60% in size
#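 In this displacement format the biotinylated H3(5-23) peptide acetylated at Lys14 serves as ligand at 50 nM, with BAZ2B at 50 nM in PBS pH 7.4 containing 0.01% Tween-20. Donor and acceptor beads are 10 ug/mL final.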
# PLK1 PBD inh – PLK1 (human) polo-box domain binding inhibition | P53350 | Plk1 PBD binding of FITC phosphopeptide, fluorescence polarization | Potency, µM, usual class: inhibitors | actives 2.8% (n = 360,000) | AID 720504; note: series mostly up to about 57 µM; nearly all actives have a fitted effect of over 65% in size
# A number is an active result; – = inactive; ? = inconclusive; · = not tested or not shown; [ ] = dose if it differs, or a comment. Calls come from the whole dose curve; as a rule, active = well fitted curve in the direction sought with a large enough effect; inconclusive = small, poorly fitted or top-dose-only effect, or another doubt; inactive = no such curve, though single readings can be large; an effect the other way counts as inactive or inconclusive.
SMILES,G9a inh,JMJD2A Tudor inh,HP1b chromo inh,Sfp PPTase inh,BAZ2B block,PLK1 PBD inh
CC[N+]1(C)CC2CCC(C)(C1)C2(C)C (stereo not given),?,32µM,–,–,–,–
O=C(NCCc1ccc(Cl)cc1Cl)c1ccc2nc[nH]c2c1,·,–,–,–,–,–
C/C(=N/NC(=O)C(=O)N/N=C(/C)c1ccccc1)c1ccccc1,–,·,·,–,–,·
CCCCNC(=O)CCCCn1c(=S)[nH]c2c([nH]c3ccc(OC)cc32)c1=O,–,?,–,–,–,27µM
CC1CCN2c3cc(Cl)ccc3CC3(C(=O)OC(C)(C)OC3=O)C2C1 (stereo not given),·,–,–,·,·,·
CC1C/C(=C/c2ccccn2)C(=O)/C(=C/c2ccccn2)C1 (stereo not given),50µM,–,–,45µM,?,?
COc1ccccc1CNc1nc(-c2ccccc2OC)nc2ccccc12,–[0.501 µM],·,·,–,·,·
S=C(NNc1ccnc2cc(Cl)ccc12)Nc1ccc(Cl)cc1Cl,?,?,?,20µM,?,?
O=CN/C=C/c1cc(O)ccc1O,1.4µM,3.2µM,?,14µM,79µM,?
Cc1ccsc1C(=O)N1CCN(S(=O)(=O)c2cccc(F)c2)CC1,28µM,–,–,·,–,–
CCOc1cc(CNc2ccc(OC)cc2)cc(Br)c1OCC(=O)NC(C)(C)C,?,22.4µM,?,–,17.8µM,–
COC(=O)c1cccc(CN2C(=O)SC(Nc3ccccc3C)C2=O)c1 (stereo not given),–,–,–,·,–,·
O=C(NCCC(=O)N1CCN(Cc2c(F)cccc2Cl)CC1)c1ccc(Cl)cc1,?,–,–,·,–,–
COc1ccccc1NCc1ccc([N+](=O)[O-])s1,7.9µM,?,?,–,50µM,–
CSc1nc2c(c(=O)[nH]1)CCCC2,–[12.7 µM],–,–,–,–,–
O=C(COc1ccccc1)N1CCN(c2ccc([N+](=O)[O-])c(N3CCCCC3)c2)CC1,?,?,–,–,?,–
COc1ccc(-c2cc(NC=O)c3ncc(-c4cccc(C(=O)NCCN(C)C)c4)n3c2)c(OC)c1,·,·,·,·,·,–
[O-]C1=N/[N+](=C/c2ccc(Cl)c(Cl)c2)CC1,?,–,–,–,–,–
COC(=O)C1=C(C)Nc2ccc(C)cc2S1,40µM,79µM,?,?,40µM,?
CCOC(=O)c1c(C)[nH]c(C)c1C(=O)COC(=O)c1cc(OC)cc(OC)c1,?,?,–,–,?,–
CCN(C(=O)c1c([N+](=O)[O-])cnn1C)c1ccccc1,·,·,·,·,·,–
O=C(CSCc1ccc(Cl)cc1)Nc1ccc(O)cc1C(=O)O,·,–,–,–,–,–
OC(COc1ccccc1)CN1CCN(CC(O)COc2ccccc2)CC1 (stereo not given),?,–,–,?,–,–
CC(=O)Nc1ccc(Cl)cc1C(=O)c1ccc[nH]1,·,·,·,·,·,–
CNc1nc(C#N)nc(Nc2ccccc2)n1,·,–,·,·,·,·
SMILES,G9a inh,JMJD2A Tudor inh,HP1b chromo inh,Sfp PPTase inh,BAZ2B block,PLK1 PBD inh
COc1ccc(N2CCN(C3CCCN(Cc4ccc(F)cc4)C3)CC2)cc1 (stereo not given),?,–,–,–,?,–
Cn1nnnc1Sc1ncnc2scc(-c3ccc(C(=O)OC(C)(C)C)cc3)c12,·,–,·,·,·,·
CN(C)c1ccnc2c[cH-]cc12.[Fe].c1ccc(-[c-]2[c-](-c3ccccc3)[c-](-c3ccccc3)[c-](-c3ccccc3)[c-]2-c2ccccc2)cc1 (stereo not given),?,4µM,3.2µM,–,1.6µM,–
Cc1ccc(NC(=O)Cn2cc3c(n2)CCCC3)cc1Cl,–,–,–,·,–,·
Cc1ccc(C(=O)O/N=C(\N)c2ccccc2)c(Cl)c1,–,–,–,–,–,–
COc1ccc(NC(C)c2ccccc2)cc1 (stereo not given),12.6µM,50.1µM,?,–,39.8µM,–
Cc1cccnc1NC(=S)Nc1ncccc1C,–[2.33 µM],–,–,–,–,–
Fc1ccc(-n2c(Cn3nnc4ccccc43)n[nH]c2=S)cc1,·,18µM,–,–,?,–
O=S(=O)(Cc1ccco1)Cc1nc(-c2ccc(Cl)cc2)cs1,·,–,–,25µM,–,–
CC1=NN(c2ccc(C)cc2C)C(=O)C1C(c1ccccc1)C1C(=O)N(c2ccc(C)cc2C)N=C1C (stereo not given),?,?,–,–,56µM,19µM
CCC1CCCCN1c1nc(-c2ccncc2)nc2ccccc12 (stereo not given),–,–,–,–,–,–
CN(C)c1ccc(Nc2ncnc3ccc(Br)cc23)cc1,10µM,44.7µM,?,?,44.7µM,–
COC(=O)C1=C(C)N(c2cccc(OC)c2)C(=O)/C1=C\c1ccco1,?,45µM,40µM,–,18µM,30µM
O=C(O)c1cc(S(=O)(=O)N2CCN(C(=O)c3ccco3)CC2)c(Cl)cc1Cl,?,–,–,–,–,–
O=C(/C=C/c1ccco1)Nc1ccccc1N1CCCC1,45µM,?,–,?,?,–
COc1ccc(C2=CSC3=NCCN23)cc1F,28.2µM,–,–,–,–,–
CCOc1ccc(NCc2cccn2-c2nnc(N3CCC(C(=O)NCCCN4CCCCC4)CC3)s2)cc1,40µM,50µM,?,–,40µM,–
CCN(CC)S(=O)(=O)c1ccc(C)c(NC(=S)N2CCN(C/C=C/c3ccccc3)CC2)c1,35µM,–,–,–,?,–
O=C(NCc1ccccc1)c1ccc(CSc2nc3cccnc3n2Cc2ccccc2F)cc1,3.5µM,5.6µM,?,·,22µM,·
Oc1cccc(C=Nc2cccc3ccccc23)c1O,·,14µM,?,13µM,45µM,–
O=C(/C=C/c1ccco1)NC(=S)Nc1ccccn1,?,79µM,–,?,56µM,?
Cc1cccc(-c2n[nH]c(=S)n2C)c1,28µM,4.5µM,?,–,–,–
O=[N+]([O-])c1cc2c(cc1CN1CCN(CCOCCO)CC1)OCO2,79µM,?,–,79µM,?,–
Cc1cc(/C=C2\SC(=S)N(C)C2=O)c(C)n1-c1cccc(O)c1,–,–[11.4 µM],–,?,–,–
COc1ccc(-c2csc(Nc3cccnc3)n2)cc1,–,–,–,79.4µM,–,–
SMILES,G9a inh,JMJD2A Tudor inh,HP1b chromo inh,Sfp PPTase inh,BAZ2B block,PLK1 PBD inh
Cc1nc(N2CCOCC2)c2nc(-c3ccccc3)n(CCN3CCOCC3)c2n1,·,·,·,–,·,·
Cc1cc[n+](-c2[nH]c(=O)sc2/C=N/N=C(\[O-])c2ccncc2)cc1,–,–,–,–,56µM,–
CCOC(=O)C1=NNC(C(=O)c2ccccc2)C1c1ccc(Cl)cc1 (stereo not given),·,–,–,–,–,–
Cc1ccc(C(=O)NCC(=O)OCC(=O)NCCc2ccccc2)s1,–,50µM,–,–,?,27µM
O=C(O)c1cccc2c1C(=O)c1ccc(-c3ccc(F)cc3F)cc1S2(=O)=O,–[2.33 µM],–,–,·,–,–
CN(C)S(=O)(=O)c1ccc(N2CCCC2)c(C(=O)Nc2ccc(F)cc2F)c1,11µM,–,–,·,–,–
